According to PubChem BioAssay (EPA / NIEHS):
“And” between values parts separate entries of the source, which are not always exact repeats. Identical values can stand only once. Inconclusive results are not listed. The source made the active and inactive calls. The calls were made as follows, unless noted: active = hit-call score of the fitted dose curve at least 0.9, where 1 is the maximum; inconclusive = response in the unintended direction; inactive = score below 0.9.

Legend:
[1] = BSK_4H_Eotaxin3: BioMAP Diversity Plus: 4H Assay for Eotaxin 3 Biomarker Activity (AID 2283000; active = hit-call score of the fitted dose curve at least 0.9, where 1 is the maximum; inactive = score below 0.9); conditions: primary human endothelial cells (HUVEC); actives raise or lower the signal
How it was run: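 HUVEC, 24 h post-dose, ELISA for Eotaxin-3/CCL26. Gain or loss of signal fitted bidirectionally vs DMSO baseline.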

[2] = molecular target: human Peroxisome Proliferator-activated Receptor alpha (PPARa), PPARA (gene 5465) (UniProt Q07869); assay: ATG_PPARa_TRANS: Attagene TRANS-FACTORIAL HepG2 Assay for human Peroxisome Proliferator-activated Receptor alpha (PPARa) (AID 2283001);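 as to AC50: potency for gain of reporter signal over DMSO so agonist or activator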
How it was run: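 HepG2, transient MRTU transfection, 24 h treatment. RT-PCR → FAM labelling → capillary electrophoresis. Fit vs DMSO, positive direction.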

[3] = molecular target: human Peroxisome Proliferator-activated Receptor delta (PPARd), PPARD (gene 5467) (UniProt Q03181); assay: ATG_PPARd_TRANS: Attagene TRANS-FACTORIAL HepG2 Assay for human Peroxisome Proliferator-activated Receptor delta (PPARd) (AID 2283002)
How it was run: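 HepG2 cells transiently transfected with GAL4-UAS multiplexed reporter units driven by exogenous chimeric NR-GAL4 proteins; 24 h compound exposure. Reporter mRNA measured by RT-PCR, 6-FAM primer extension, HpaI digestion and capillary electrophoresis; gain of signal fitted relative to DMSO.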

[4] = molecular target: Peroxisome proliferator-activated receptor gamma (Homo sapiens) (UniProt P37231); assay: ATG_PPARg_TRANS: Attagene TRANS-FACTORIAL HepG2 Assay for human Peroxisome Proliferator-activated Receptor-gamma (PPARg) (AID 2283007)
How it was run: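 Liver-derived HepG2 cells expressing an exogenous NR-Gal4 chimera alongside GAL4-UAS reporter genes; 24 h exposure. Fluorescence of reporter RT-PCR products, separated by capillary electrophoresis, gives mRNA induction relative to DMSO.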

[5] = molecular target: Nuclear receptor subfamily 1 group I member 2 (Homo sapiens) (UniProt O75469); assay: ATG_PXR_TRANS: Attagene TRANS-FACTORIAL HepG2 Assay for human Pregnane X Receptor (PXR) (AID 2283008)
How it was run: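 Transient HepG2 transfectants carrying multiplexed reporter transcription units; PXR activity read through a Gal4 chimera. 24 h exposure. RT-PCR/CE fluorescence; upward curve fit referenced to DMSO.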

[6] = molecular target: human Retinoic Acid Receptor gamma (RARg), RARG (gene 5916) (UniProt P13631); assay: ATG_RARg_TRANS: Attagene TRANS-FACTORIAL HepG2 Assay for human Retinoic Acid Receptor gamma (RARg) (AID 2283009)
How it was run: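 TRANS format measured activity of exogenous NR-GAL4 fusion (RARg) in transfected HepG2 liver cells after 24 h dosing. Induced reporter RNA was detected by RT-PCR/capillary electrophoresis fluorescence, analysed in the positive direction against DMSO.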

[7] = molecular target: human RAR-related Orphan Receptor beta (RORb), RORB (gene 6096) (UniProt Q92753); assay: ATG_RORb_TRANS: Attagene TRANS-FACTORIAL HepG2 Assay for human RAR-related Orphan Receptor beta (RORb) (AID 2283010)
How it was run: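 Transfect HepG2 with multiple GAL4-UAS reporter transcription units; dose chemicals for 24 h; isolate RNA, reverse-transcribe and PCR-amplify reporter sequences; label, digest and resolve fragments by capillary electrophoresis; fit increases relative to DMSO.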

[8] = molecular target: Retinoic acid receptor RXR-alpha (Homo sapiens) (UniProt P19793); assay: ATG_RXRa_TRANS: Attagene TRANS-FACTORIAL HepG2 Assay for human Retinoid X Receptor alpha (RXRa) (AID 2283012)
How it was run: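 Measures exogenous chimeric NR-GAL4 activity in transfected HepG2 liver cells after 24 h of dosing. Induced reporter mRNA was detected by RT-PCR with capillary electrophoresis, and gain of signal was analysed against DMSO.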

[9] = molecular target: human Retinoid X Receptor beta (RXRb), RXRB (gene 6257) (UniProt P28702); assay: ATG_RXRb_TRANS: Attagene TRANS-FACTORIAL HepG2 Assay for human Retinoid X Receptor beta (RXRb) (AID 2283013)
How it was run: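 Chimeric receptor-Gal4 activity was assessed in transiently transfected human HepG2 cells after 24 h exposure. Transcripts from GAL4-UAS reporters were quantified by fluorescent RT-PCR and capillary electrophoresis, with DMSO as negative control and baseline.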

[10] = molecular target: human Thyroid Receptor alpha (THRa1), THRA (gene 7067) (UniProt P10827); assay: ATG_THRa1_TRANS: Attagene TRANS-FACTORIAL HepG2 Assay for human Thyroid Receptor alpha (THRa1) (AID 2283014)
How it was run: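 HepG2 cells transiently transfected with multiplexed GAL4-UAS reporter units for exogenous chimeric THRa1-Gal4; reporter mRNA measured 24 h after dosing by RT-PCR, 6-FAM labelling, HpaI digestion and capillary electrophoresis. Gain-of-signal fitted versus DMSO baseline.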

[11] = read-out: E-selectin (Homo sapiens) (UniProt P16581); assay: BSK_3C_Eselectin: BioMAP Diversity Plus: 3C Assay for Eselectin Biomarker Activity (AID 2283015; active = hit-call score of the fitted dose curve at least 0.9, where 1 is the maximum; inactive = score below 0.9); conditions: primary human endothelial cells (HUVEC); actives raise or lower the signal
How it was run: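 Primary human umbilical vein endothelial cells (3C system) were dosed with chemical and cell-surface E-selectin measured by ELISA 24 h later. Bidirectional curve fitting used DMSO as negative control and baseline.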

[12] = read-out: Interleukin-1 alpha (IL1a), IL1A (gene 3552); assay: BSK_BE3C_IL1a: BioMAP Diversity Plus: BE3C Assay for Interleukin-1 alpha (IL1a) Biomarker Activity (AID 2283016; active = hit-call score of the fitted dose curve at least 0.9, where 1 is the maximum; inactive = score below 0.9); conditions: primary human bronchial epithelial cells; actives raise or lower the signal
How it was run: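 Signal from IL-1a ELISA, taken 24 h after chemical dosing of human bronchial epithelial cells, is compared with DMSO as baseline using bidirectional curve fitting.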

[13] = read-out: Monocyte Chemoattractant Protein-1 (MCP1), CCL2 (gene 6347); assay: BSK_3C_MCP1: BioMAP Diversity Plus: 3C Assay for Monocyte Chemoattractant Protein-1 (MCP1) Biomarker Activity (AID 2283017; active = hit-call score of the fitted dose curve at least 0.9, where 1 is the maximum; inactive = score below 0.9); conditions: primary human endothelial cells (HUVEC); actives raise or lower the signal
How it was run: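 Primary human umbilical vein endothelial cells (3C system) were exposed to test chemical for 24 h, after which MCP-1 was quantified by ELISA. Activity was fitted bidirectionally against DMSO as negative control and baseline.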

[14] = read-out: Human Leukocyte Antigen - DR isotype (HLADR), HLA-DRA (gene 3122); assay: BSK_3C_HLADR: BioMAP Diversity Plus: 3C Assay for Human Leukocyte Antigen - DR isotype (HLADR) Biomarker Activity (AID 2283019; active = hit-call score of the fitted dose curve at least 0.9, where 1 is the maximum; inactive = score below 0.9); conditions: primary human endothelial cells (HUVEC); actives raise or lower the signal
How it was run: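 Primary human umbilical vein endothelial cells (3C system) were dosed with compound and cell-surface HLA-DR was quantified by ELISA at 24 h. Activity was fitted bidirectionally against DMSO as negative control and baseline.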

[15] = read-out: Monocyte Chemoattractant Protein-1 (MCP1), CCL2 (gene 6347); assay: BSK_4H_MCP1: BioMAP Diversity Plus: 4H Assay for Monocyte Chemoattractant Protein-1 (MCP1) Biomarker Activity (AID 2283018; active = hit-call score of the fitted dose curve at least 0.9, where 1 is the maximum; inactive = score below 0.9); conditions: primary human endothelial cells (HUVEC); actives raise or lower the signal
How it was run: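 Endothelial cells from umbilical vein were treated with test chemical, then after 24 h MCP-1 levels were quantified by ELISA; endpoint values came from bidirectional fitting with DMSO as baseline of activity.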

[16] = read-out: Intercellular Adhesion Molecule 1 (ICAM1), ICAM1 (gene 3383); assay: BSK_3C_ICAM1: BioMAP Diversity Plus: 3C Assay for Intercellular Adhesion Molecule 1 (ICAM1) Biomarker Activity (AID 2283003; active = hit-call score of the fitted dose curve at least 0.9, where 1 is the maximum; inactive = score below 0.9); conditions: primary human endothelial cells (HUVEC); actives raise or lower the signal
How it was run: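 Chemicals are dosed onto primary human umbilical vein endothelium (3C system). After 24 h, ICAM-1 is measured by ELISA, and responses are fitted bidirectionally relative to DMSO.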

[17] = BSK_3C_Proliferation: Cell Proliferation Assessment in the BioMAP Diversity Plus: 3C Assay (AID 2283006; active = hit-call score of the fitted dose curve at least 0.9, where 1 is the maximum; inactive = score below 0.9); conditions: primary human endothelial cells (HUVEC)
How it was run: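 Cells (human umbilical vein endothelial, sub-confluent) receive test chemical; after 48 h they are fixed in 10% trichloroacetic acid, stained with 0.1% SRB and read at 560 nm. Activity is referenced to DMSO, fitting increases and decreases.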

[18] = molecular target: human Retinoic Acid Receptor beta (RARb), RARB (gene 5915) (UniProt P10826); assay: ATG_RARb_TRANS: Attagene TRANS-FACTORIAL HepG2 Assay for human Retinoic Acid Receptor beta (AID 2283004)
How it was run: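 HepG2 cells transiently transfected with multiplexed GAL4-UAS reporter units expressing chimeric NR–Gal4 fusions; 24 h compound exposure. Reporter mRNA quantified by RT-PCR, 6-FAM labelling, HpaI digestion and capillary electrophoresis; gain-of-signal fitted against DMSO baseline.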

[19] = molecular target: Retinoic acid receptor alpha (Homo sapiens) (UniProt P10276); assay: ATG_RARa_TRANS: Attagene TRANS-FACTORIAL HepG2 Assay for human Retinoic Acid Receptor alpha (RARa) (AID 2283005)
How it was run: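 HepG2 transiently transfected with multiplex GAL4-UAS reporter units including a human RARa–GAL4 chimera; 24 h compound exposure. Reporter mRNA quantified by RT-PCR, 6-FAM labeling and capillary electrophoresis; gain of signal versus DMSO.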

[20] = molecular target: human RAR-related Orphan Receptor gamma (RORg), RORC (gene 6097) (UniProt P51449); assay: ATG_RORg_TRANS: Attagene TRANS-FACTORIAL HepG2 Assay for human RAR-related Orphan Receptor gamma (RORg) (AID 2283011)
How it was run: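 Readout: reporter transcript induction (RT-PCR, fluorescent primer extension, capillary electrophoresis) after 24 h compound exposure of transiently transfected HepG2 cells carrying a RORg-Gal4 chimera and GAL4-UAS reporters; DMSO served as baseline, with increasing signal fitted.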

Measured: AC50

human Peroxisome Proliferator-activated Receptor alpha (PPARa), PPARA (gene 5465), sequence (Q07869 whole entry, looked up): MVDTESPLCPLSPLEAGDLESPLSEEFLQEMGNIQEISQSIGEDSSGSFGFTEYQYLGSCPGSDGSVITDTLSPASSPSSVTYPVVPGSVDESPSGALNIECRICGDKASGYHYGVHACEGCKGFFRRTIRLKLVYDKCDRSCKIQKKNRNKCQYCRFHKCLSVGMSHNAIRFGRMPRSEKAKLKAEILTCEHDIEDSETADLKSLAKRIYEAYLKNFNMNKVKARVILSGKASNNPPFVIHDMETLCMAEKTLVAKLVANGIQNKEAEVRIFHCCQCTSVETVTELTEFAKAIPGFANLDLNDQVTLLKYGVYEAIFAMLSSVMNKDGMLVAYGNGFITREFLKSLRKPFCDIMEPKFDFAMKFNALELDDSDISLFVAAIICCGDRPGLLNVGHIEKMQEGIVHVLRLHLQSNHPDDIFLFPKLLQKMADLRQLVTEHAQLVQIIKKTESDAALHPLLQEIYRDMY
Retinoic acid receptor RXR-alpha (Homo sapiens), sequence (P19793 whole entry, looked up, the tested form may be a part): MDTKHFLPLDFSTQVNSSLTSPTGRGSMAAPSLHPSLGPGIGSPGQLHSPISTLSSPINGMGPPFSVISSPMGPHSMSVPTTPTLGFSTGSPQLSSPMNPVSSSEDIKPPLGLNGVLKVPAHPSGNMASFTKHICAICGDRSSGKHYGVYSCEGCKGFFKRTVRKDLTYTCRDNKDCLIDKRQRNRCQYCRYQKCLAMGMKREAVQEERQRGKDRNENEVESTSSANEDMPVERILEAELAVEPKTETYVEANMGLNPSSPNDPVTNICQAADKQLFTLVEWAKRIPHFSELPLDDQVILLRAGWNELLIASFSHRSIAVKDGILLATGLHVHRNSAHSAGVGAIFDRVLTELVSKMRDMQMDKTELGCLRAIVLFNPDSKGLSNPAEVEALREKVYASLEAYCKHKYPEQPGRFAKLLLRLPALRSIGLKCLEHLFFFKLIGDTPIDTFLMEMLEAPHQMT
human Retinoic Acid Receptor gamma (RARg), RARG (gene 5916), sequence (P13631 whole entry, looked up, the tested form may be a part): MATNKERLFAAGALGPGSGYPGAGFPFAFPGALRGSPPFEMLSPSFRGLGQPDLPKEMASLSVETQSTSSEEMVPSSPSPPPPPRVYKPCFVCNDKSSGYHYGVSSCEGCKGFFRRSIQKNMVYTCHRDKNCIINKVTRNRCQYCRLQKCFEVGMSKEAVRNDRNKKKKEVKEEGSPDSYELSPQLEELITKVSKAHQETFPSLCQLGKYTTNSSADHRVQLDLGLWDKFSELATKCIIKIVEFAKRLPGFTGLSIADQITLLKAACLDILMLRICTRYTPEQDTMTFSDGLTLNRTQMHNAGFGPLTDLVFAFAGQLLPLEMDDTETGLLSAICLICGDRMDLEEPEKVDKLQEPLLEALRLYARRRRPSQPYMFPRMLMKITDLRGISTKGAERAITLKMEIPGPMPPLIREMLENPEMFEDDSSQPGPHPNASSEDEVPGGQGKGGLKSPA
human Peroxisome Proliferator-activated Receptor delta (PPARd), PPARD (gene 5467), sequence (Q03181 whole entry, looked up, the tested form may be a part): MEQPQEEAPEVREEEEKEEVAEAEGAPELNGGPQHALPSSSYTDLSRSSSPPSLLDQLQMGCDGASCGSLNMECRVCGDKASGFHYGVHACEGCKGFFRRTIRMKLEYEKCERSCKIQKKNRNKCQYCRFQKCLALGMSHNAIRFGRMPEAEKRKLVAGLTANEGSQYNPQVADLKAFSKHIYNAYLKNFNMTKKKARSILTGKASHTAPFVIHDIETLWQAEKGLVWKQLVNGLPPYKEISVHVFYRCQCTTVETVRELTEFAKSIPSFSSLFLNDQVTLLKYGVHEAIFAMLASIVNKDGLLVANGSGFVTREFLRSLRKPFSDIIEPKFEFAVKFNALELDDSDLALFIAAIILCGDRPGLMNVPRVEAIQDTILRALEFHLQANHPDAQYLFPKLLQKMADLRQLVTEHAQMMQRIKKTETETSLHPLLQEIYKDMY
human RAR-related Orphan Receptor beta (RORb), RORB (gene 6096), sequence (Q92753 whole entry, looked up, the tested form may be a part): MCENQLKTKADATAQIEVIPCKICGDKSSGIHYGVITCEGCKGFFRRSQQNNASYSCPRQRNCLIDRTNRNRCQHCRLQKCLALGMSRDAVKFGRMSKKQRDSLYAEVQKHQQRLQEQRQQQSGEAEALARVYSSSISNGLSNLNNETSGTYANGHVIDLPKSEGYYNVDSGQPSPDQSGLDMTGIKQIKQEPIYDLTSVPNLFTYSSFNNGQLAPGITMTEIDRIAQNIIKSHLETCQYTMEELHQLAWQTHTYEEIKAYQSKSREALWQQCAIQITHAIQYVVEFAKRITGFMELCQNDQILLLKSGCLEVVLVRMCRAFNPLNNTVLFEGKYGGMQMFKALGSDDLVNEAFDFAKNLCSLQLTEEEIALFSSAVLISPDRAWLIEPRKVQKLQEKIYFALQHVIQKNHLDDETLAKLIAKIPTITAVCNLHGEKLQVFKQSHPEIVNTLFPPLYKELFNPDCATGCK
E-selectin (Homo sapiens), sequence (P16581 whole entry, looked up): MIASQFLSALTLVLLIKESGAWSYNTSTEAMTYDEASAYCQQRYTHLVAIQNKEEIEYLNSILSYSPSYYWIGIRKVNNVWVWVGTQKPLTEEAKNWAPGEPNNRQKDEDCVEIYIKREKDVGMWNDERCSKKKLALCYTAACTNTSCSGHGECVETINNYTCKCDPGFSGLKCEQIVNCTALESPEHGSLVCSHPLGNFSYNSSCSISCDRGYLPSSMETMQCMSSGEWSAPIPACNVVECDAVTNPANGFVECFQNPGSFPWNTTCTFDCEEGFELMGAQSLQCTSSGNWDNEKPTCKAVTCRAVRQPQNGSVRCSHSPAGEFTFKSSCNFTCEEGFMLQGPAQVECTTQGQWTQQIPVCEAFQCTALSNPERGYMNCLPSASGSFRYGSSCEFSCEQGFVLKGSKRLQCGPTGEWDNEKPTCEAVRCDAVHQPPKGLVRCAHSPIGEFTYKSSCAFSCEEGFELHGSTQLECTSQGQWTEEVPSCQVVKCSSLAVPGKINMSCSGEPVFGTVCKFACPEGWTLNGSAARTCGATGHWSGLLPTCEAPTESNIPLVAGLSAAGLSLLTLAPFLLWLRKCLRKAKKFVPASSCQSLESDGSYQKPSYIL
human Retinoic Acid Receptor beta (RARb), RARB (gene 5915), sequence (P10826 whole entry, looked up, the tested form may be a part): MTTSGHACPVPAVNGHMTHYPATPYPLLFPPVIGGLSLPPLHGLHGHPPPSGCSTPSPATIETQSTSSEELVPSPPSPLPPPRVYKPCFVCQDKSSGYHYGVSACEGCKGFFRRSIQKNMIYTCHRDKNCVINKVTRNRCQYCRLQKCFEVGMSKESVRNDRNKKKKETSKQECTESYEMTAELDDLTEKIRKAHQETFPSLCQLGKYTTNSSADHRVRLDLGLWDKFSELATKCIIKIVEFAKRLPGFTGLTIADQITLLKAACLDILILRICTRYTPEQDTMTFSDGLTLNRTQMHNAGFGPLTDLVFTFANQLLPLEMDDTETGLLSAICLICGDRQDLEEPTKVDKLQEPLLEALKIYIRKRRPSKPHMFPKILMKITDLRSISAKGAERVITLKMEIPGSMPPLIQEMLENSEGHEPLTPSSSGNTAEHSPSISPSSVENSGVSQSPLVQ
human Retinoid X Receptor beta (RXRb), RXRB (gene 6257), sequence (P28702 whole entry, looked up, the tested form may be a part): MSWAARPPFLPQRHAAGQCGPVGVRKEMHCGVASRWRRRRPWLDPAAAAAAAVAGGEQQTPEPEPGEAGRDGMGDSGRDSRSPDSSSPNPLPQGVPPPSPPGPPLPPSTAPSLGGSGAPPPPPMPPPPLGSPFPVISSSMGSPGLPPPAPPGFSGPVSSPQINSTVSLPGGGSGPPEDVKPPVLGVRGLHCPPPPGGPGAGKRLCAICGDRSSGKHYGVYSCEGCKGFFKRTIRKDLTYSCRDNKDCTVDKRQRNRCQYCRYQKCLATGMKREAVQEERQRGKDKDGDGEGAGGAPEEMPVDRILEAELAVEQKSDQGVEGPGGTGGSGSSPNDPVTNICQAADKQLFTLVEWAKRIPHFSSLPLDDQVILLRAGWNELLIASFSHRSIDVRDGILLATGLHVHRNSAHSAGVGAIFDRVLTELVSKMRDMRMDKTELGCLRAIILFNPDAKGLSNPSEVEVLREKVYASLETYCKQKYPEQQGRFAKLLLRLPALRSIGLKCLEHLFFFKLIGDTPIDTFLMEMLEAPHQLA
human Thyroid Receptor alpha (THRa1), THRA (gene 7067), sequence (P10827 whole entry, looked up, the tested form may be a part): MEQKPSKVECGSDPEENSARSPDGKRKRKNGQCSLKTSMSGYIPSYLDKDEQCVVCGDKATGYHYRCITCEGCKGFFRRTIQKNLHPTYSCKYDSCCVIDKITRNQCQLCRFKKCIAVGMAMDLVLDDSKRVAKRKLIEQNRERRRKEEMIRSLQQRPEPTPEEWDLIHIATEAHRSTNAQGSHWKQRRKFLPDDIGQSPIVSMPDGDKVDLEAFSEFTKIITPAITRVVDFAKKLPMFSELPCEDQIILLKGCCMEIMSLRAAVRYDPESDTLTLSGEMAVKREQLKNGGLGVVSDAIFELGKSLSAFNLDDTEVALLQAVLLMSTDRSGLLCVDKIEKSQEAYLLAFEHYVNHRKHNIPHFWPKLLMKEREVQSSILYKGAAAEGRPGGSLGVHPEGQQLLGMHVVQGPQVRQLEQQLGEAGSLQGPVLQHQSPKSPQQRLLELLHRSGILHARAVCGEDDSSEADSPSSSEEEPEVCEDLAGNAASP
Nuclear receptor subfamily 1 group I member 2 (Homo sapiens), sequence (O75469 whole entry, looked up, the tested form may be a part): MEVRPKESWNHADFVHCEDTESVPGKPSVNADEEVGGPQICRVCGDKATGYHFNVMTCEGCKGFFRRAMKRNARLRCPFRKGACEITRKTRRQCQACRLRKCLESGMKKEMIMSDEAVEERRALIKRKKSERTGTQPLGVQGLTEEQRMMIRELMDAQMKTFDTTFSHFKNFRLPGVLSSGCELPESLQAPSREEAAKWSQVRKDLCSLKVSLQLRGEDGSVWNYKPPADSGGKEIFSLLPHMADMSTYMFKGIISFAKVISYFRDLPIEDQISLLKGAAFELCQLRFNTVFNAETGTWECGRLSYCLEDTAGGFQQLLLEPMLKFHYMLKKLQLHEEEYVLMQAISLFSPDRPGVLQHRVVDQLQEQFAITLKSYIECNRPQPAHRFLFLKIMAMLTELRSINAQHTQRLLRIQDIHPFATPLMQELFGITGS

c1ccc2c(c1)[nH]c1ccccc12
active: [5] 27.4 µM
inactive: [1] | [2] | [3] | [4] | [6] | [7] | [8] | [9] | [10] | [11] | [12] | [13] | [14]

COc1ccc(C(=O)/C(Br)=C\C(=O)O)cc1
inactive: [2] | [6] | [8] | [9] | [10]
active: [1] 8.38 µM and 20 µM | [5] 6.78 µM | [11] 15.2 µM and 20 µM | [12] 25.5 µM and 15.9 µM | [13] 28.8 µM and 30.2 µM | [15] 16.6 µM and 29.4 µM | [14] 12.4 µM and 20 µM

C1CNCCN1
inactive: [1] | [6] | [11] | [12] | [13] | [14]

CCCCCCCCC(CO)CCCCCC (centres undefined)
active: [1] 5.35 µM | [9] 21.9 µM | [13] 5.93 µM
inactive: [16] | [4] | [5] | [6] | [7] | [8] | [11] | [12] | [15] | [14]

COc1ccc(C(=O)c2ccccc2)c(O)c1
active: [1] 20 µM | [4] 33.1 µM | [5] 27.3 µM | [9] 28.7 µM | [13] 0.185 µM | [14] 27.8 µM
inactive: [3] | [17] | [8] | [11] | [12]

CCCCCC[C@@H](O)C/C=C\CCCCCCCC(=O)OCC(O)CO (some centres undefined)
active: [2] 15.3 µM | [3] 27.7 µM | [4] 57.8 µM | [9] 85 µM
inactive: [18] | [19] | [5] | [6] | [7] | [8] | [10]

CC1=CC=C(C(C)C)CC1
inactive: [1] | [16] | [17] | [4] | [7] | [8] | [9] | [11] | [12] | [13] | [14]

Cc1c(O)cccc1O
inactive: [1] | [4] | [7] | [11] | [12] | [13] | [14]

CC(=O)OCc1ccccc1
inactive: [2] | [3] | [18] | [4] | [5] | [7] | [8] | [9]

CC=C(C)C=CC=C(C)C
active: [1] 20 µM | [4] 27.8 µM | [11] 20 µM | [14] 20 µM
inactive: [6] | [9] | [10] | [12] | [13] | [15]

CCCCC(CC)COC(=O)/C=C/c1ccc(OC)cc1 (centres undefined)
inactive: [2] | [3] | [18] | [19] | [4] | [5] | [7] | [20] | [8] | [9] | [10]
